Measurements reported in PubChem BioAssay (NCI).
About 79,000 compounds went through this panel and 15% of them were active in at least one assay; those are over-represented in the sample as a whole. The source made the active and inactive calls. No stated cut-off is given here; in the data, active means growth inhibition above about 70%; inactive means the rest.

Assays:
[1] = NCI Yeast Anticancer Drug Screen. Data for the wt2 strain (AID 169);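 further: 0% = growth of vehicle-treated yeast cultures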; conditions: S. cerevisiae wt2 strain growth inhibition, stronger effect = higher value
Outline: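 Read-out: growth inhibition versus vehicle-treated control cultures after compound exposure of the yeast strain.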

[2] = NCI Yeast Anticancer Drug Screen. Data for the mlh1 strain (AID 171);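 further: 0% = growth of vehicle-treated control cultures of the same strain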; conditions: S. cerevisiae mlh1 strain growth inhibition, stronger effect = higher value
Outline: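 Read-out: growth inhibition versus vehicle controls. Strain: engineered yeast with a defined DNA repair or cell cycle defect, compound-treated.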

[3] = NCI Yeast Anticancer Drug Screen. Data for the sgs1 strain (AID 173);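 further: 0% = growth of vehicle-only control cultures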; conditions: S. cerevisiae sgs1 mutant, stronger effect = higher value
Outline: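 Read-out: yeast growth inhibition relative to vehicle controls, following compound exposure of a strain with a defined DNA repair/cell cycle alteration.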

[4] = NCI Yeast Anticancer Drug Screen. Data for the mlh1 rad18 strain (AID 175); conditions: S. cerevisiae mlh1 rad18 strain growth inhibition, stronger effect = higher value
Outline: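 Yeast w/ defined DNA-repair lesions; compound exposure; growth vs vehicle controls → % inhibition.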

[5] = NCI Yeast Anticancer Drug Screen. Data for the rad18 strain (AID 177); conditions: S. cerevisiae rad18 mutant growth inhibition, stronger effect = higher value
Outline: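 Readout: growth inhibition vs vehicle controls. Cells: genetically altered yeast strain, DNA repair defect.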

[6] = NCI Yeast Anticancer Drug Screen. Data for the rad52 strain (AID 147);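 further: 0% = growth of vehicle-treated control cultures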; conditions: S. cerevisiae rad52 mutant growth inhibition, stronger effect = higher value
Outline: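 Read-out: growth inhibition versus vehicle-treated controls. Cells were a DNA repair-deficient yeast strain treated with compounds.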

[7] = NCI Yeast Anticancer Drug Screen. Data for the wt1 strain (AID 149);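 further: 0% = growth of vehicle-treated wt1 cultures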; conditions: S. cerevisiae wt1 strain (SPY 50644) growth inhibition, stronger effect = higher value
Outline: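 Yeast wt1 strain exposed to compounds; growth inhibition measured relative to vehicle-treated controls.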

[8] = NCI Yeast Anticancer Drug Screen. Data for the rad50EPP+ strain (AID 151);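 further: 0% = growth of vehicle-treated control cultures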; conditions: S. cerevisiae rad50 mutant strain, stronger effect = higher value
Outline: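 Growth inhibition read against vehicle controls in rad50EPP+ yeast, a strain altered in DNA damage repair, after compound exposure.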

[9] = NCI Yeast Anticancer Drug Screen. Data for the mgt1 strain (AID 153); conditions: S. cerevisiae mgt1 mutant growth inhibition, stronger effect = higher value
Outline: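 mgt1 yeast grown with test compound; read-out is growth inhibition versus vehicle-treated cultures.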

[10] = NCI Yeast Anticancer Drug Screen. Data for the rad50 strain (AID 155);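 further: 0% = growth of vehicle-only cultures of the same strain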; conditions: S. cerevisiae rad50 strain growth inhibition, stronger effect = higher value
Outline: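 Yeast carrying a defined DNA repair defect were exposed to test compounds, and growth was compared with vehicle-treated controls to give percent inhibition.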

[11] = NCI Yeast Anticancer Drug Screen. Data for the mec2-1 strain (AID 157); conditions: S. cerevisiae mec2-1 strain, stronger effect = higher value
Outline: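 Yeast mec2-1 mutant treated with compound. Readout: growth inhibition vs vehicle controls.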

[12] = NCI Yeast Anticancer Drug Screen. Data for the rad14 strain (AID 159);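 further: 0% = growth of vehicle-treated control cultures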; conditions: S. cerevisiae rad14 strain growth inhibition, stronger effect = higher value
Outline: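 Yeast cells carrying a defined DNA-repair defect were exposed to compounds, and growth inhibition was calculated relative to vehicle-treated control cultures.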

[13] = NCI Yeast Anticancer Drug Screen. Data for the sgs1 mgt1 strain (AID 161);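 further: 0% = growth of cultures given vehicle only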; conditions: S. cerevisiae sgs1 mgt1 strain, stronger effect = higher value
Outline: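 Inhibition of yeast growth, normalised to vehicle-treated controls, is reported for a strain bearing genetic alterations in DNA damage repair.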

[14] = NCI Yeast Anticancer Drug Screen. Data for the CLN2oe strain (AID 163);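 further: 0% = growth of vehicle-only control cultures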; conditions: S. cerevisiae CLN2oe strain, stronger effect = higher value
Outline: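 Read-out: yeast growth inhibition, expressed relative to vehicle-only controls. The strain bears an engineered cell-cycle alteration.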

[15] = NCI Yeast Anticancer Drug Screen. Data for the cln2 rad14 strain (AID 165);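 further: 0% = growth equal to vehicle treated cultures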; conditions: S. cerevisiae cln2 rad14 strain, stronger effect = higher value
Outline: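 cln2 rad14 yeast strain; compound exposure; growth inhibition read vs vehicle controls.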

[16] = NCI Yeast Anticancer Drug Screen. Data for the bub3 strain (AID 167); conditions: S. cerevisiae bub3 mutant strain, stronger effect = higher value
Outline: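 Compounds were applied to a genetically altered yeast strain carrying a cell-cycle control defect. Growth inhibition was scored against vehicle-treated controls.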

[17] = at 5.0 µM (retest, dose inferred, filed as 0.5)
[18] = at 50.0 µM (retest, dose inferred, filed as 5.0)

Measured: growth inhibition

CCCCCCCCCC(=O)N(CCC)CCC
inactive: [1]; at 1.2 µM -5% | [1]; at 3.7 µM -2% | [1]; at 11.0 µM -10% | [1]; at 33.0 µM 49% | [2]; at 1.2 µM 2% | [2]; at 3.7 µM -15% | [2]; at 11.0 µM -13% | [2]; at 33.0 µM 41% | [3]; at 1.2 µM -4% | [3]; at 3.7 µM -9% | [3]; at 11.0 µM -17% | [5]; at 1.2 µM 15% | [5]; at 3.7 µM 21% | [5]; at 11.0 µM 15% | [5]; at 33.0 µM 68%
active: [1]; at 100.0 µM 97% | [2]; at 100.0 µM 96% | [3]; at 33.0 µM 73% | [3]; at 100.0 µM 98% | [4]; [17] 99% | [4]; [18] 99% | [4]; at 50.0 µM 90.3% | [5]; at 100.0 µM 98%

OC1(C#CI)CCCCC1
inactive: [6]; at 1.2 µM 1% | [6]; at 3.7 µM 43% | [7]; at 1.2 µM -4% | [7]; at 3.7 µM 38% | [8]; at 1.2 µM -16% | [8]; at 3.7 µM 40% | [9]; at 1.2 µM -7% | [9]; at 3.7 µM -3% | [10]; at 1.2 µM -6% | [10]; at 3.7 µM 58% | [10]; [17] 67% | [11]; at 1.2 µM -4% | [11]; at 3.7 µM 6% | [11]; [17] -18% | [12]; at 1.2 µM -2% | [12]; at 3.7 µM 32% | [13]; [17] -20% | [14]; at 1.2 µM -11% | [14]; at 3.7 µM -5% | [15]; [17] -28% | [16]; at 1.2 µM -19% | [16]; at 3.7 µM 12% | [16]; [17] -35% | [1]; at 1.2 µM -7% | [1]; at 3.7 µM 28% | [2]; at 1.2 µM -14% | [2]; at 3.7 µM 17% | [3]; at 1.2 µM 1% | [3]; at 3.7 µM 37% | [4]; [17] -52% | [5]; at 1.2 µM 3% | [5]; at 3.7 µM 60%
active: [6]; at 11.0 µM 96% | [6]; at 33.0 µM 98% | [6]; at 100.0 µM 99% | [7]; at 11.0 µM 96% | [7]; at 33.0 µM 99% | [7]; at 100.0 µM 99% | [8]; at 11.0 µM 96% | [8]; at 33.0 µM 99% | [8]; at 100.0 µM 99% | [9]; at 11.0 µM 88% | [9]; at 33.0 µM 99% | [9]; at 100.0 µM 99% | [10]; at 11.0 µM 98% | [10]; at 33.0 µM 99% | [10]; [18] 97% | [10]; at 50.0 µM 99.7% | [10]; at 100.0 µM 99% | [11]; at 11.0 µM 89% | [11]; at 33.0 µM 99% | [11]; [18] 98% | [11]; at 50.0 µM 99.5% | [11]; at 100.0 µM 100% | [12]; at 11.0 µM 98% | [12]; at 33.0 µM 99% | [12]; at 100.0 µM 100% | [13]; [18] 97% | [13]; at 50.0 µM 98.6% | [14]; at 11.0 µM 82% | [14]; at 33.0 µM 99% | [14]; at 100.0 µM 99% | [15]; [18] 98% | [15]; at 50.0 µM 99.2% | [16]; at 11.0 µM 97% | [16]; at 33.0 µM 99% | [16]; [18] 97% | [16]; at 50.0 µM 99.3% | [16]; at 100.0 µM 99% | [1]; at 11.0 µM 98% | [1]; at 33.0 µM 99% | [1]; at 100.0 µM 100% | [2]; at 11.0 µM 96% | [2]; at 33.0 µM 99% | [2]; at 100.0 µM 99% | [3]; at 11.0 µM 96% | [3]; at 33.0 µM 99% | [3]; at 100.0 µM 99% | [4]; [18] 97% | [4]; at 50.0 µM 99.1% | [5]; at 11.0 µM 96% | [5]; at 33.0 µM 99% | [5]; at 100.0 µM 99%

CCCCCCCCCCCNC=O
active: [6]; at 100.0 µM 98% | [7]; at 100.0 µM 98% | [8]; at 100.0 µM 97% | [9]; at 33.0 µM 72% | [9]; at 100.0 µM 98% | [10]; [18] 96% | [10]; at 50.0 µM 89.9% | [10]; at 100.0 µM 98% | [11]; [18] 96% | [11]; at 50.0 µM 91.3% | [11]; at 100.0 µM 98% | [12]; at 100.0 µM 98% | [13]; [18] 93% | [13]; at 50.0 µM 92.5% | [14]; at 100.0 µM 98% | [15]; [18] 94% | [15]; at 50.0 µM 88% | [16]; [18] 97% | [16]; at 50.0 µM 89.4% | [16]; at 100.0 µM 98% | [1]; at 100.0 µM 98% | [2]; at 100.0 µM 98% | [3]; at 100.0 µM 99% | [4]; [18] 97% | [4]; at 50.0 µM 88.6% | [5]; at 100.0 µM 98%
inactive: [6]; at 1.2 µM -33% | [6]; at 3.7 µM -30% | [6]; at 11.0 µM -39% | [6]; at 33.0 µM 34% | [7]; at 1.2 µM -18% | [7]; at 3.7 µM -10% | [7]; at 11.0 µM -9% | [7]; at 33.0 µM 1% | [8]; at 1.2 µM -14% | [8]; at 3.7 µM -11% | [8]; at 11.0 µM 0% | [8]; at 33.0 µM 15% | [9]; at 1.2 µM -30% | [9]; at 3.7 µM -19% | [9]; at 11.0 µM -18% | [10]; at 1.2 µM -16% | [10]; at 3.7 µM -19% | [10]; [17] 1% | [10]; at 11.0 µM -41% | [10]; at 33.0 µM 29% | [11]; at 1.2 µM -22% | [11]; at 3.7 µM -21% | [11]; [17] 7% | [11]; at 11.0 µM -20% | [11]; at 33.0 µM 21% | [12]; at 1.2 µM -7% | [12]; at 3.7 µM -17% | [12]; at 11.0 µM -4% | [12]; at 33.0 µM 30% | [13]; [17] 9% | [14]; at 1.2 µM -15% | [14]; at 3.7 µM -14% | [14]; at 11.0 µM -27% | [14]; at 33.0 µM -20% | [15]; [17] 42% | [16]; at 1.2 µM -21% | [16]; at 3.7 µM -14% | [16]; [17] 22% | [16]; at 11.0 µM -12% | [16]; at 33.0 µM 21% | [1]; at 1.2 µM -45% | [1]; at 3.7 µM -39% | [1]; at 11.0 µM -33% | [1]; at 33.0 µM -5% | [2]; at 1.2 µM -17% | [2]; at 3.7 µM -19% | [2]; at 11.0 µM -11% | [2]; at 33.0 µM 69% | [3]; at 1.2 µM -14% | [3]; at 3.7 µM -17% | [3]; at 11.0 µM -19% | [3]; at 33.0 µM 3% | [4]; [17] -14% | [5]; at 1.2 µM -22% | [5]; at 3.7 µM -22% | [5]; at 11.0 µM -15% | [5]; at 33.0 µM 54%
